From PubChem BioAssay (NCI)
The panel holds about 79,000 compounds, 15% with a hit somewhere; the sample as a whole holds those more often. Rule as the data show it: active = growth inhibition above about 70%; inactive = the rest.

Tests used:
[1] = NCI Yeast Anticancer Drug Screen. Data for the rad50 strain (AID 155);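 also: 0% = growth of vehicle-only cultures of the same strain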; conditions: S. cerevisiae rad50 strain growth inhibition; at 50.0 µM; hits give high values
In short: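 Readout: growth inhibition relative to vehicle-treated cultures. Compound exposure was carried out in a genetically defined yeast strain deficient in DNA damage repair.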

[2] = NCI Yeast Anticancer Drug Screen. Data for the mec2-1 strain (AID 157); conditions: S. cerevisiae mec2-1 strain, at 50.0 µM, hits give high values
In short: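 Growth inhibition is read against vehicle-treated controls after compound exposure of the mec2-1 yeast strain, which is defective in DNA damage repair or cell cycle control.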

[3] = NCI Yeast Anticancer Drug Screen. Data for the sgs1 mgt1 strain (AID 161);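 also: 0% = growth of cultures given vehicle only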; conditions: S. cerevisiae sgs1 mgt1 strain, at 50.0 µM, hits give high values
In short: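 Compounds are added to genetically altered yeast, and growth is compared with cultures given vehicle alone to give percent inhibition.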

[4] = NCI Yeast Anticancer Drug Screen. Data for the cln2 rad14 strain (AID 165);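 also: 0% = growth equal to vehicle treated cultures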; conditions: S. cerevisiae cln2 rad14 strain, at 50.0 µM, hits give high values
In short: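 Growth inhibition, relative to vehicle-treated controls, is the read-out. The test organism is a yeast strain with defined genetic alterations, cln2 rad14.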

[5] = NCI Yeast Anticancer Drug Screen. Data for the bub3 strain (AID 167); conditions: S. cerevisiae bub3 mutant strain, at 50.0 µM, hits give high values
In short: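 Readout: yeast growth inhibition, expressed relative to vehicle-only wells. The test organism is a mutant strain from a panel with lesions in DNA repair or checkpoint genes.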

[6] = NCI Yeast Anticancer Drug Screen. Data for the mlh1 rad18 strain (AID 175); conditions: S. cerevisiae mlh1 rad18 strain growth inhibition; at 50.0 µM; hits give high values
In short: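 Cells of a genetically altered yeast strain, deficient in DNA damage repair, were treated with compound. Their growth was then compared with that of vehicle-treated cultures to give inhibition.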

Measured: growth inhibition

O=C(NCCCCCCCCNC(=O)c1cccc2ccccc12)c1cccc2ccccc12
inactive: [1] 14.2% | [2] 25% | [3] 2.8% | [4] -9.25% | [5] -10.4% | [6] 16.8%

CCOc1ccc(C=O)cc1OCC
inactive: [1] 0.15% | [2] -25.4% | [3] -9.3% | [4] -15.8% | [5] -2.7% | [6] -10.3%

O=C(O)C1C(c2ccccc2)CC(=O)N1c1ccc(Cl)cc1 (stereo not given)
inactive: [1] 1.55% | [2] 8.25% | [3] 5.75% | [4] 1.1% | [5] 19.6% | [6] -7.6%

CCc1nc(N)nc(N)c1-c1ccc(Cl)c(S(=O)(=O)O)c1
inactive: [1] -27.1% | [2] -26.1% | [3] -9.8% | [4] -13.4% | [5] -15.1% | [6] 1.85%

O=C(CCSc1ncnc2nc[nH]c12)c1ccccc1
inactive: [1] -24.8% | [2] 20.4% | [3] -3.05% | [4] -36.2% | [5] 4.3% | [6] 12.1%

CCCCn1cccc1
inactive: [1] 33.2% | [2] 10.2% | [3] 9.3% | [4] 15% | [5] 26.8% | [6] 26.4%

c1ccc(CNc2ncccn2)nc1
inactive: [1] 21.8% | [2] 7.45% | [3] 40.7% | [4] 7.35% | [5] -10% | [6] 11.4%

O=C(O)c1ccc(O)cc1
inactive: [1] 14.3% | [2] 44.7% | [3] -0.9% | [4] 2.45% | [5] 1.7% | [6] 21.9%

Cc1cc(C)c(NC(=O)NC2CCCCC2)cc1C
inactive: [1] 3.95% | [2] -9.3% | [3] 4.15% | [4] -1.6% | [5] 10.2% | [6] 34.9%

CC(C)(C)c1cc(/C=C/c2cc(/C=C/c3cc(C(C)(C)C)c(O)c(C(C)(C)C)c3)c([N+](=O)[O-])cc2[N+](=O)[O-])cc(C(C)(C)C)c1O
inactive: [1] 20.2% | [2] -0.15% | [3] 1.85% | [4] -45.7% | [5] 3.65% | [6] 5.8%

CCOC(=O)COc1ccc(Cl)cc1C
inactive: [1] 11.7% | [2] -4.7% | [3] -2.4% | [4] 4.45% | [5] 6.8% | [6] -17.2%

O=C(O)c1cccc(=O)o1
inactive: [1] -3.35% | [2] -16.3% | [3] -11.3% | [4] 3.35% | [5] 7.1% | [6] -1.65%

CC(C)OC(CCCl)c1ccccc1 (stereo not given)
inactive: [1] -6.4% | [2] -45.5% | [3] -4.85% | [4] 5.6% | [5] -23.7% | [6] 3.1%

C[N+](C)(C)C1C2(CCCCC2)NC(=O)C12CCCCC2 (stereo not given)
inactive: [1] 5.6% | [2] -0.75% | [3] -11.5% | [4] -3.1% | [5] -5.85% | [6] -2.9%

COC(=O)/C(=N/NC(C)(C)C)C(C(=O)C=C(C)C)C(=O)C(=O)Nc1ccc(Cl)cc1C (stereo not given)
inactive: [1] 2.2% | [2] -1.55% | [3] -11.2% | [4] -28.9% | [5] -0.7% | [6] 0.8%

CC(=O)N(c1c(N)[nH]c(=O)n(C)c1=O)C1OC(CO)C(O)C(O)C1O (stereo not given)
inactive: [1] -1.65% | [2] 2.8% | [3] 19.1% | [4] -5% | [5] 4.3% | [6] 12.4%

COS(=O)c1cc(Cl)cc(Cl)c1O (stereo not given)
inactive: [1] -0.6% | [2] 4.55% | [3] -10.7% | [4] -28.2% | [5] -0.85% | [6] 2.25%

CCCCCC1OCC(C)(C)C(C(C)C)O1 (stereo not given)
inactive: [1] -0.2% | [2] -23.9% | [3] -12.7% | [4] 0.95% | [5] -13.6% | [6] 8.55%

O=C1NC2OCC(O)C(O1)C2O (stereo not given)
inactive: [1] 3.85% | [2] 1% | [3] -13.3% | [4] 7.75% | [5] -2.25% | [6] 16.3%

COc1ccc2ccccc2c1I
inactive: [1] 18.4% | [2] 1.4% | [3] 2.75% | [4] 10.7% | [5] 23.6% | [6] 9.45%
